Screen size: about 2,100 compounds; about 940 (45%) were called active. Roughly 48% stayed inconclusive and do not appear here. The set was probably picked from earlier hits. The list shows a part of the results. A number with no mark means an inactive call. Calls come from the whole dose curve; as a rule, active = well fitted inhibition curve with a large enough effect; inconclusive = small, poorly fitted or top-dose-only effect; inactive = no such curve, though single readings can be large or run the other way.
Potency is the fitted concentration of half-maximal effect.

This test is described as follows: Confirmatory qHTS for Inhibitors of ATXN expression.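 For activity change, negative = inhibition: 0% = DMSO vehicle wells and -100% = medium-only wells without cells.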 Note: nearly all actives have a fitted effect of over 65% in size. Particulars: ATXN2-luciferase reporter cells, luminescence, 24 h; series mostly up to 57.5 µM; activity change, negative = inhibition: at the top concentration. An excerpt: PI: Daniel Scoles Ph.D. University of Utah School of Medicine, Salt Lake City, Utah MLPCN Grant: NS073009 Spinocerebellar ataxia type 2 (SCA2) is a multisystem neurodegenerative disease caused by a dominantly acting mutation leading to expansion of a polyQ domain in the ataxin-2 protein (ATXN2). SCA2 patients develop progressive ataxia and later lose function in other neuronal systems. Prominent parkinsonian signs develop in some patients. Like many neurodegenerative disorders, no symptomatic or disease-modifying treatments are known. The primary objective of the proposed research is to identify compounds inhibiting ATXN2 expression and to test them for efficacy in SCA2 mouse models. We have developed a cell-based assay paired with an in vivo mouse model using identical luciferase expression constructs. This approach takes advantage of an ATXN2-luciferase transgene, with the luciferase gene flanked by the upstream and downstream portions of the ATXN2 gene. Here we describe a 5-7 dose quantitative high thoroughput screen (qHTS) for compounds lowering ATXN2 expression. We screened the NIH Molecular Libraries Small Molecule Repository (MLSMR) and NCGC's mechanistically annotated (MIPE) and drug repurposing (NPC) collections of compounds for lowering expression of an ATXN2-luciferase reporter in HEK-293 cells. The assay is a multiplexed cell viability assay to ensure target reduction in the absence of cytotoxicity. Secondary qHTS assays included a CMV-luciferase reporter expressed in HEK-293 cells as well as a biochemical assay using recombinant luciferase to detect inhibitors of the reporter enzyme. Compounds that inhibit ATXN2 expression but is not cytotoxic were selected for confirmatory and secondary screens.
PROTOCOL TABLE (as described by Inglese J, Shamu CE and Guy RK. 2007) SEQUENCE No. (e.g., 1, 2, 3, etc.); PARAMETER (e.g., Cells, Incubation, Reagent, etc.); VALUE; DESCRIPTION. 1; Cells; 4 uL; white, solid bottom, 1536-well Greiner assay plate. 2; Incubation; 2 hr; 37 degree C in 5% humidified CO2. 3; Compounds; 23 nL; Kalypsis pintool (Wako USA) equipped with a 1536-well pin head. 4; Incubation; 24 hr; 37 degree C in 5% humidified CO2. 5; Reagent; 1 uL; Gly-Phe-7-Amino-4-trifluoromethylcoumarin. 6; Incubation; 30 min; 37 degree C in 5% humidified CO2. 7; Detection; Fluorescence; ViewLux plate reader (PerkinElmer). 8; Reagent; 3 uL; SteadyGlo luciferase solution (Promega). 9; Incubation; 5 min; room temperature. 10; Detection; Luminescence; ViewLux plate reader (PerkinElmer). NOTES (numbers refer to Sequence numbers above) 1. […] expressing ATXN2-luciferase reporter were suspended in phenol-red free DMEM and dispensed in assay plates using a Multidrop Combi dispenser (Thermo Fisher Scientific). Wells containing medium only were plated on each plate, and values were used to normalize (100% inhibition) in the luciferase and CellTiter-Fluor assays. 2. Assay plates were incubated. Evaporation was prevented by covering assay plates with metal lids containing holes to allow gas diffusion. 3. Compounds were added in a dose response manner with the final concentrations of 57, 11.4, 2.28, 0.46, 0.091, 0.018, 0.0037 uM. Vehicle-only plates, with DMSO being pin-transferred to columns 5-48, were inserted uniformly at the beginning and the end of each library to monitor and record any shifts in assay performance. 5. 125 uM Gly-Phe-7-Amino-4-trifluoromethylcoumarin (MP Biomedicals) working concentration was used at a final concentration of 25 uM. 7. To assess cell viability; the assay plates were read using the ViewLux high-throughput CCD imager (PerkinElmer), wherein single end-point fluorescence measurement was acquired (excitation 405/10; emission 540/25 nm). 8. Detection reagent SteadyGlo Luciferase (Promega) was added to the assay plate. 10. Luminescence is then measured on the ViewLux imager equipped with a clear emission filter using a 2 sec exposure. […]
For the molecule `CCCCN=C[C@]12CCC(O)CC1(O)CCC1[C@@H]2CC[C@]2(C)[C@H](C3C=CC(=O)O3)CCC12O` (some centres undefined), the Potency is 631 nM (active). Same read-out and setting: as for `C[C@H]1C[C@@H](C)C(=O)[C@@H]([C@H](O)CC2CC(=O)NC(=O)C2)C1`, the figure is 178 nM (active); as for `CC12CCC3C(CCC4(O)CC(O)CCC34C=NO)C1(O)CCC2C1=COC(=O)C1` (centres undefined), 282 nM (active). The same measure, in the same setting: the result for `NC(Cc1ccc(Cl)cc1)c1csc(Nc2ccccn2)n1` (centres undefined) reads 22400 nM (active). Take `NC(=O)c1c(Br)n(C2OC(CO)C(O)C2O)c2ncnc(N)c12` (centres undefined): the Potency was 1580 nM (active). Take `CCC(C)N1C(=O)/C(=C\c2cnc(N(C)C)nc2)C(=O)NC1=S` (centres undefined): the “activity change, negative = inhibition” value is -13.2%. Turning to `C[C@H]1CCC[C@H](O)CCCCCc2cc(O)cc(O)c2C(=O)O1`, the Potency is 3160 nM (active). On the same count and under the same terms, as for `O=C(Nc1ccc(OC(=O)N2CCCCC2)cc1)N1CCOCC1`, the figure is 4470 nM (active); as for `Cc1cccc(C)c1-n1nnnc1C(c1cc2ccccc2o1)N1CCC(n2c(=O)[nH]c3ccccc32)CC1` (centres undefined), 3160 nM (active); as for `COc1cccc(C(c2nnnn2-c2ccc3c(c2)OCCO3)N2CCC(n3c(=O)[nH]c4ccccc43)CC2)c1OC` (centres undefined), 3550 nM (active).

As to `COC1C(O)C(C)OC(OC2C(Oc3cccc4c(O)c5c(=O)oc6ccc(C)c7c(=O)oc(c34)c5c67)OC(C)C(O)C2O)C1O` (centres undefined), the activity change, negative = inhibition is -5.87% [at 11.5 µM].

On to `O=C1NC(=O)N(CCc2ccc(F)cc2)C(=O)/C1=C/C=C/c1ccccc1`, for which the Potency was 7940 nM (active). Turning to `CC12CCC(O)CC1CCC1C2CCC2(C)C(C3=CC(=O)OC3)CCC12O` (centres undefined), the Potency was 398 nM (active).

For `O=C1NC2C(=CC(O)C(O)C2O)c2cc3c(cc21)OCO3` (centres undefined), the Potency was 199 nM (active). On to `COc1ccc(CCNCc2ccc(F)cc2)cc1OC`, for which the activity change, negative = inhibition was -6.67% [at 11.5 µM]. Regarding `CC1CC(C)CC(C)C(O)C(C#N)=CC=CCC(C2CCCC2C(=O)O)OC(=O)CC(O)C(C)C1` (centres undefined), the Potency was 501 nM (active). The same measure, in the same setting: the result for `COc1cc2nc(CN3CC=C(c4ccccc4)CC3)[nH]c(=O)c2cc1OC` reads 282 nM (active); that for `O=C(CSC1c2ccccc2-c2ccccc21)N/N=C/c1ccccc1O`, 3160 nM (active); that for `O=c1[nH]c2ccccc2n1C1CCN(C(c2cc3ccccc3o2)c2nnnn2-c2ccc3c(c2)OCCO3)CC1` (centres undefined), 3160 nM (active).

Take `COC(=O)C(O)(c1ccc(NC(=S)NC(=O)c2ccc(Cl)cc2Cl)c(C)c1)C(F)(F)F` (centres undefined): the activity change, negative = inhibition was -8.26% [at 11.5 µM].

As to `CN1C(=O)NC(=O)/C(=C\C=C\c2ccccc2[N+](=O)[O-])C1=O`, the Potency was 11200 nM (active).

For the molecule `C1=NCCc2c1[nH]c1ccccc21`, the Potency was 3160 nM (active). On the same count and under the same terms, as for `COc1ccc(O)c2c(=O)c3c(OC)cc4c(c3oc12)C1C=COC1O4` (centres undefined), the figure is 2000 nM (active). For the molecule `CC(=O)O[C@H]1[C@H]2O[C@]23[C@@H]2CC[C@]4(O)C[C@@H](O)CC[C@]4(C)C2CC[C@]3(C)[C@H]1c1ccc(=O)oc1` (some centres undefined), the Potency was 39.8 nM (active). Same read-out and setting: as for `C[C@]12CCC3C(CCC4=CC(O)CC[C@@]43/C=N/O)C1(O)CCC2C1=CC(=O)OC1` (some centres undefined), the figure is 355 nM (active); as for `C[C@@H]1C[C@@H]([C@H](O)CC2CC(=O)NC(=O)C2)C(=O)[C@@H](C)C1`, 1260 nM (active). On the same count and under the same terms, as for `CN1C2CCC1/C(=C/c1ccccn1)C(=O)/C2=C\c1ccccn1`, the figure is 398 nM (active); as for `CNC(=O)Nc1ccc(C(=O)N/N=C\C23CC[C@@H](O)CC2(O)CC[C@@H]2[C@@H]3CCC3(C)C(C4=CC(=O)OC4)CCC23O)cc1` (some centres undefined), 25100 nM (active); as for `C[C@]12CC[C@H](O)C[C@H]1CC[C@@H]1[C@@H]2CC[C@]2(C)[C@@H](C3=CC(=O)OC3)CC[C@]12O`, 282 nM (active). On to `COc1cc2c(cc1OC)-c1c3c(cc4c1[C@@H](C2)N(C)CC4)OCO3`, for which the Potency was 1120 nM (active).

As to `CC(=O)OC1(C)CC(C)C(=O)C(C(O)CC2CC(=O)NC(=O)C2)C1` (centres undefined), the Potency was 10 nM (active). Same read-out and setting: as for `C[C@H]1CCC[C@@H](O)CCC/C=C/c2cc(O)cc(O)c2C(=O)O1`, the figure is 1410 nM (active). The same measure, in the same setting: the result for `C[C@H]1[C@@H](OS(=O)(=O)O)C[C@@H]2C[C@H]([C@@H](O)c3cc(=O)[nH]c(=O)[nH]3)NC3=NC[C@H]1N32` reads 7940 nM (active); that for `CCCCc1ccc2[nH]cc(CCN)c2c1`, 3160 nM (active).

The values are drawn from PubChem BioAssay AID1745848 (National Center for Advancing Translational Sciences (NCATS), 2022).
